# Measurements: PubChem BioAssay AID624305 (National Center for Advancing Translational Sciences (NCATS), 2012)
# Inconclusive results are not listed. Unmarked numbers belong to inactive results. Calls of active or inactive are those of the source. Calls come from the whole dose curve; as a rule, active = well fitted activation curve with a large enough effect; inconclusive = small, poorly fitted or top-dose-only effect; inactive = no such curve, though single readings can be large or run the other way.
# Assay: qHTS assay for re-activators of p53 using a Luc reporter: Hit Validation; note: nearly all actives have a fitted effect of over 75% in size; for activation: 0% is about no effect
# Conditions: p53-responsive luciferase reporter cells, luminescence, H1299 line expressing heat-sensitive Ala138Val p53; series mostly up to 46.1 µM
# Method in brief: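 Hit confirmation with a 1:5 dilution series, at 37 deg C for 24 hrs, in H1299 cells co-expressing temperature-sensitive p53-A138V and p53-responsive luciferase. Nocodazole served as control; luminescence read after 10 min with detection reagent.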
# Potency is the fitted concentration of half-maximal effect.
Compound,Potency,activation
c1ccc2cc3c(NCCN4CCOCC4)ccnc3cc2c1,inactive,
O=S(=O)(CCOc1ccccc1)c1nc2ccccc2[nH]1,inactive,
Cc1nn(-c2ccccc2)c(N)c1Sc1ccc([N+](=O)[O-])cc1,inactive,
O=C(O)c1ccc(N/N=C/c2ccc3ncccc3c2)cc1,0.184 µM (active),
C#CC(C)(CC)NC(=O)Cn1nnc(-c2ccc(S(C)(=O)=O)cc2)n1 (stereo not drawn),inactive,
CC1(C)NC(=O)N(CC(=O)N2CCN(S(=O)(=O)c3ccccc3C(F)(F)F)CC2)C1=O,inactive,
CCc1ccc(NC(=O)c2cnn3ccccc23)cc1,0.92 µM (active),
CCN(CC)C(=O)CSC(=Nc1ccccc1F)NC#N,14.6 µM (active),
c1ccc2nc(-c3ccc(N4CCOCC4)cc3)ccc2c1,0.164 µM (active),
O=C(CC(Nc1ccc(F)cc1)C(=O)OCC(=O)c1cccs1)c1ccccc1 (stereo not drawn),inactive,
COc1ccc(CCNC2CCC(c3ccccc3)CC2)cc1 (stereo not drawn),inactive,
COc1ccc2oc(C(=O)Nc3nnc(C)s3)c(C)c2c1,1.84 µM (active),
Cc1ccccc1-c1noc(N)c1C#N,inactive,
Cc1ccc(S(=O)(=O)c2cn(CC(=O)Nc3ccccc3)c3ccc(F)cc3c2=O)cc1,inactive,
Cc1noc(C)c1C(=O)OCC(=O)N1CCc2ccccc21,inactive,
C=CCNc1nc(-c2cc3ccccc3o2)cs1,0.651 µM (active),
Cc1nc(SCC(=O)Nc2nccs2)c(C#N)c(C)c1C,0.651 µM (active),
Cc1cc(C(c2nnnn2Cc2ccccc2)N2CCOCC2)c(C)n1-c1ccc2c(c1)OCO2 (stereo not drawn),inactive,
O=C(N/N=C/c1ccccc1O)C1CC(=O)N(c2ccc(Cl)cc2)C1 (stereo not drawn),inactive,

Compound,Potency,activation
O=C(CSCC(=O)Nc1cccc([N+](=O)[O-])c1)Nc1ccccc1,inactive,
COC(=O)c1ccc(/C=C/c2ccc3cccc(OC(C)=O)c3n2)cc1,2.91 µM (active),
Cc1ccc2nc(-c3ccc(NC(=O)COC(=O)c4ccc(Br)o4)cc3)sc2c1,0.0517 µM (active),
Cc1ccc(NC(=O)/C(Cl)=C/c2ccccc2)cc1C,2.06 µM (active),
O=C(NCCC1=CCCCC1)c1ccc([N+](=O)[O-])cc1,2.59 µM (active),
Cc1ncsc1C(=O)Nc1nc2c(s1)CCCC2,1.84 µM (active),
NC(N)=Nc1nc(C2COc3ccccc3O2)cs1 (stereo not drawn),4.11 µM (active),
COCCSc1nnc(NC(=O)CCS(=O)(=O)c2ccccc2)s1,,-38.9% [at 9.22 µM]
Cc1ccc2nc(NC(=O)c3ccc(Cl)s3)sc2c1,0.731 µM (active),
COc1ccccc1-c1nc(-c2ccc(Br)o2)no1,0.366 µM (active),
CCN(Cc1ccccc1)C(=O)CN1C(=S)NC(C)(C)CC1C (stereo not drawn),,-15.4% [at 9.22 µM]
O=C(N/N=C(\c1ccccc1)c1cccnc1)c1cccc(F)c1,16.4 µM (active),
Cc1ccnc(NC(=O)c2sc3cc(Cl)ccc3c2Cl)c1,2.91 µM (active),
Cc1ccc2nc(C(F)(F)F)c(C#N)c(N)c2c1,inactive,
c1ccc(-c2csc(Nc3ncccn3)n2)cc1,2.31 µM (active),
CCOC(=O)N1CCN(S(=O)(=O)c2ccc(C(=O)NNc3nc4cc(C)cc(C)c4s3)cc2)CC1,,6.68% [at 9.22 µM]
O=C(NNc1c2ccccc2nc2ccccc12)c1ccc(O)cc1,inactive,
C=CCOc1c(Br)cc(CNCCCN2CCOCC2)cc1OC,inactive,
CCOC(=O)c1[nH]nc(C(=O)c2ccc(Br)cc2)c1O,inactive,
